Where a name gives a salt, the structure may show the parent alone.
Experiments:
Conditions in all cases: compound concentration in added solution (µM; 5 µl added to 20 µl cells): 10; 18 h
[1] = tested on: A431; assay: LBPA endosome anti-LBPA integrated intensity (sum per cell), Z-score; higher = more LBPA staining
Procedure, shortened: (§1)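 Reported values are Z-scores from AcuityXpress normalisation of per-cell integrated LBPA or filipin staining. HeLa MZ or A431 cells (3,500/well in 20 µl) were seeded onto 5 µl of 10 µM compound solution in duplicate 384-well plates, incubated 18 h, fixed in 4% PFA, stained and imaged at 20×. MetaXpress segmentation measured the intensity over the whole cell or within LBPA endosomes.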

[2] = tested on: HeLa MZ; assay: as above
Procedure, shortened: as §1

[3] = tested on: A431; assay: whole-cell filipin (free cholesterol) integrated intensity, Z-score; higher = more cholesterol staining
Procedure, shortened: as §1

[4] = tested on: HeLa MZ; assay: as above
Procedure, shortened: as §1

[5] = tested on: A431; assay: filipin (cholesterol) integrated intensity within LBPA endosomes, Z-score; higher = more cholesterol in LBPA endosomes
Procedure, shortened: as §1

[6] = tested on: HeLa MZ; assay: as above
Procedure, shortened: as §1

Row | Compound | LBPA endosome anti-LBPA integrated intensity (z-score) [1] | LBPA endosome anti-LBPA integrated intensity (z-score) [2] | whole-cell filipin (z-score) [3] | whole-cell filipin (z-score) [4] | filipin (z-score) [5] | filipin (z-score) [6]
1 | CCn1cc(C(=O)O)c(=O)c2cc(F)c(N3CCNCC3)nc21 [Enoxacin] | -0.309 | -0.0536 | 0.119 | 0.315 | -0.364 | -0.345
2 | OC(c1cc(C(F)(F)F)nc2c(C(F)(F)F)cccc12)C1CCCCN1 (stereo not drawn) [Mefloquine hydrochloride] | 2 | -0.429 | 0.872 | -0.477 | 1.56 | 1.56
3 | CCOc1ccc(NC(C)=O)cc1 [Phenacetin] | -0.594 | -0.322 | -0.814 | -0.392 | -0.555 | -0.582
4 | CCCCCCCCNC(C)C(O)c1ccc(SC(C)C)cc1 (stereo not drawn) [Suloctidil] | 2.96 | -0.389 | 1.67 | 1.53 | 3.3 | 3.27
5 | CC1CCc2cc(F)cc3c(=O)c(C(=O)O)cn1c23 (stereo not drawn) [Flumequine] | -0.63 | -0.763 | -0.836 | -0.225 | -0.543 | -0.72
6 | Oc1c(Cl)cc(Cl)c(Cl)c1Cc1c(O)c(Cl)cc(Cl)c1Cl [Hexachlorophene] | -0.408 | -0.818 | -0.203 | -0.11 | -0.443 | -0.32
7 | CN1C(=O)OC(C)(C)C1=O [Trimethadione] | -0.446 | -0.0741 | -0.388 | -0.0387 | -0.476 | -0.496
8 | CO/N=C(\C(=O)N[C@@H]1C(=O)N2C(C(=O)O)=C(C[N+]3(C)CCCC3)CS[C@H]12)c1csc(N)n1 [Cefepime hydrochloride] | -0.483 | -1.02 | -0.176 | -0.327 | -0.47 | -0.504
9 | COc1ccc(CC(C)NCC(O)c2ccc(O)c(NC=O)c2)cc1 (stereo not drawn) [Formoterol fumarate] | -0.505 | -1.42 | 0.171 | -0.609 | -0.478 | -0.313
10 | C[C@]1(Cn2ccnn2)[C@H](C(=O)O)N2C(=O)C[C@H]2S1(=O)=O [Tazobactam] | -0.572 | -0.303 | -0.35 | 0.00122 | -0.502 | -0.538
11 | N[C@@H](Cc1ccc(O)c(O)c1)C(=O)O [Levodopa] | -0.339 | -0.518 | -0.462 | -0.115 | -0.332 | -0.358
12 | CCCOc1ccc(C(=O)OCCN(CC)CC)cc1N [Proparacaine hydrochloride] | -0.432 | 0.26 | -0.369 | -0.271 | -0.454 | -0.0385
13 | CC(C)NC[C@H](O)COc1ccc(CC(N)=O)cc1 [(S)-(-)-Atenolol] | -0.484 | 0.0669 | -0.593 | -0.509 | -0.513 | -0.661
14 | Nc1cc(N2CCCCC2)nc(N)[n+]1[O-] [Minoxidil] | -0.316 | -0.257 | -0.274 | 0.345 | -0.426 | -0.263
15 | CN1C(=O)CC(c2ccccc2)C1=O (stereo not drawn) [Phensuximide] | -0.488 | -0.914 | -0.489 | -0.774 | -0.376 | -0.653
16 | COc1ccc(-c2cc(=O)c3c(O)cc(O[C@@H]4O[C@H](CO[C@@H]5O[C@@H](C)[C@H](O)[C@@H](O)[C@H]5O)[C@@H](O)[C@H](O)[C@H]4O)cc3o2)cc1O [Diosmin] | -0.501 | -0.4 | -0.678 | -0.378 | -0.518 | -0.715
17 | O=C(CCCN1CC=C(n2c(=O)[nH]c3ccccc32)CC1)c1ccc(F)cc1 [Droperidol] | 0.278 | 1.75 | 0.378 | 0.978 | 0.193 | 0.762
18 | O=C1CCC(N2C(=O)c3ccccc3C2=O)C(=O)N1 (stereo not drawn) [Thalidomide] | -0.476 | -0.403 | -0.887 | -1.09 | -0.544 | -0.68
19 | COC1=C(OC)C(=O)C(CCCCCCCCCCO)=C(C)C1=O [Idebenone] | -0.691 | -0.73 | -0.893 | -0.402 | -0.585 | -0.582
20 | CCC(=O)OCC(=O)[C@@]1(OC(=O)CC)[C@@H](C)C[C@H]2[C@@H]3CCC4=CC(=O)C=C[C@]4(C)[C@@]3(Cl)[C@@H](O)C[C@@]21C [Beclomethasone dipropionate] | -0.15 | 0.711 | 0.251 | -0.00746 | -0.116 | 0.00681
21 | Clc1ccc(C(Cn2ccnc2)OCc2c(Cl)cccc2Cl)c(Cl)c1 (stereo not drawn) [Isoconazole] | -0.0559 | 1.26 | -0.00171 | -0.264 | 0.0343 | 0.0567
22 | N#CC(c1ccc(Cl)cc1)c1c(Cl)cc(-n2ncc(=O)[nH]c2=O)cc1Cl (stereo not drawn) [Diclazuril] | -0.281 | 0.505 | 0.197 | 0.559 | -0.215 | -0.204
23 | COc1c(N2C[C@@H]3CCCN[C@@H]3C2)c(F)cc2c(=O)c(C(=O)O)cn(C3CC3)c12 [Moxifloxacin] | -0.595 | -1.37 | -0.138 | -0.0544 | -0.469 | -0.207
